According to PubChem BioAssay AID1159580 (chemical genetic matrix, 2015):
Among all 5,500 compounds or so, about 2,000 (36%) were called active. Not shown: some 18% with an inconclusive outcome. Cut-off read from the data, not from the text of the source: active = normalized growth mostly below about 0.91 (no sharp cut-off); inconclusive = no clear call, values can overlap the other calls; inactive = mostly above about 0.92. Some of the results follow.

Assay: chemical genetic growth profiling, strain panel (AID 1159580);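 note: tested at 20 µM; growth read once vehicle control cultures reached saturation at 30 °C; 1 = growth at the plate median or of vehicle wells; lower values mean less growth of the strain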
Details: growth OD

Measured: normalized growth

Cc1occc(=O)c1O
inactive: S. cerevisiae deletion strains, locus YKL009W, strain mrt4, hits give low values 1.01 | S. cerevisiae deletion strains, locus YKL068W, hits give low values 1 | S. cerevisiae deletion strains, locus YKL085W, strain MDH1 (second series), hits give low values 1 | S. cerevisiae deletion strains, locus YKL085W, strain MDH1, hits give low values 1 | S. cerevisiae deletion strains, locus YKL160W, strain elf1, hits give low values 0.962 | S. cerevisiae deletion strains, locus YKR001C, strain vps1, hits give low values 1.03 | S. cerevisiae deletion strains, locus YKR026C, strain gcn3, hits give low values 0.97 | S. cerevisiae deletion strains, locus YKR091W, strain srl3, hits give low values 0.962 | S. cerevisiae deletion strains, locus YLL001W, strain dnm1, hits give low values 0.96 | S. cerevisiae deletion strains, locus YLL026W, hits give low values 0.961 | S. cerevisiae deletion strains, locus YLL041C, strain sdh2, hits give low values 0.977 | S. cerevisiae deletion strains, locus YLR027C, strain aat2, hits give low values 0.97 | S. cerevisiae deletion strains, locus YLR039C, strain RIC1, hits give low values 1.01 | S. cerevisiae deletion strains, locus YLR058C, strain SHM2, hits give low values 1.01 | S. cerevisiae deletion strains, locus YLR102C, strain apc9, hits give low values 1.01 | S. cerevisiae deletion strains, locus YLR113W, strain HOG1, hits give low values 1.03 | S. cerevisiae deletion strains, locus YLR221C, strain rsa3, hits give low values 0.96 | S. cerevisiae deletion strains, locus YLR258W, strain gsy2, hits give low values 0.973 | S. cerevisiae deletion strains, locus YLR262C, strain YPT6 (second series), hits give low values 0.964 | S. cerevisiae deletion strains, locus YLR262C, strain YPT6, hits give low values 1.01 | S. cerevisiae deletion strains, locus YLR268W, strain sec22, hits give low values 1.01 | S. cerevisiae deletion strains, locus YLR320W, strain mms22, hits give low values 0.95 | S. cerevisiae deletion strains, locus YLR330W, strain CHS5, hits give low values 0.999 | S. cerevisiae deletion strains, locus YLR342W, strain FKS1 (second series), hits give low values 1 | S. cerevisiae deletion strains, locus YLR342W, strain FKS1, hits give low values 0.974 | S. cerevisiae deletion strains, locus YLR357W, strain rsc2, hits give low values 0.941 | S. cerevisiae deletion strains, locus YLR370C, strain arc18, hits give low values 0.98 | S. cerevisiae deletion strains, locus YLR371W, strain rom2, hits give low values 1.02 | S. cerevisiae deletion strains, locus YLR384C, strain iki3, hits give low values 0.969 | S. cerevisiae deletion strains, locus YLR418C, strain cdc73, hits give low values 1.03 | S. cerevisiae deletion strains, locus YML016C, strain PPZ1, hits give low values 1 | S. cerevisiae deletion strains, locus YML032C, strain rad52, hits give low values 1.01 | S. cerevisiae deletion strains, locus YML120C, strain ndi1, hits give low values 0.95 | S. cerevisiae deletion strains, locus YML124C, strain tub3, hits give low values 1.01 | S. cerevisiae deletion strains, locus YMR058W, strain fet3, hits give low values 0.971 | S. cerevisiae deletion strains, locus YMR078C, strain ctf18, hits give low values 1.01 | S. cerevisiae deletion strains, locus YMR125W, strain sto1, hits give low values 0.935 | S. cerevisiae deletion strains, locus YMR129W, hits give low values 0.972 | S. cerevisiae deletion strains, locus YMR205C, strain PFK2, hits give low values 0.948 | S. cerevisiae deletion strains, locus YMR223W, strain ubp8, hits give low values 0.998 | S. cerevisiae deletion strains, locus YMR231W, strain pep5, hits give low values 0.976 | S. cerevisiae deletion strains, locus YMR307W, strain GAS1, hits give low values 0.968 | S. cerevisiae deletion strains, locus YNL067W, strain RPL9B, hits give low values 1 | S. cerevisiae deletion strains, locus YNL071W, strain lat1, hits give low values 0.979 | S. cerevisiae deletion strains, locus YNL128W, strain TEP1, hits give low values 1.03 | S. cerevisiae deletion strains, locus YNL183C, strain NPR1, hits give low values 0.97 | S. cerevisiae deletion strains, locus YNL209W, strain ssb2, hits give low values 0.971 | S. cerevisiae deletion strains, locus YNL233W, strain BNI4, hits give low values 1.01 | S. cerevisiae deletion strains, locus YNL248C, strain rpa49, hits give low values 0.975 | S. cerevisiae deletion strains, locus YNL250W, strain rad50, hits give low values 1 | S. cerevisiae deletion strains, locus YNL271C, strain bni1, hits give low values 1.02 | S. cerevisiae deletion strains, locus YNL298W, strain CLA4, hits give low values 1.05 | S. cerevisiae deletion strains, locus YNL307C, strain MCK1, hits give low values 1.02 | S. cerevisiae deletion strains, locus YNL322C, strain KRE1 (second series), hits give low values 0.943 | S. cerevisiae deletion strains, locus YNL322C, strain KRE1, hits give low values 1 | S. cerevisiae deletion strains, locus YNR049C, strain mso1, hits give low values 0.958 | S. cerevisiae deletion strains, locus YNR052C, strain pop2, hits give low values 1.01 | S. cerevisiae deletion strains, locus YOL012C, strain htz1 1.37 | S. cerevisiae deletion strains, locus YOL147C, strain pex11, hits give low values 1.01 | S. cerevisiae deletion strains, locus YOR001W, strain rrp6, hits give low values 0.983 | S. cerevisiae deletion strains, locus YOR061W, strain CKA2, hits give low values 1.01 | S. cerevisiae deletion strains, locus YOR069W, strain VPS5, hits give low values 1.01 | S. cerevisiae deletion strains, locus YOR070C, strain gyp1, hits give low values 0.969 | S. cerevisiae deletion strains, locus YOR080W, strain dia2, hits give low values 0.961 | S. cerevisiae deletion strains, locus YOR083W, strain WHI5, hits give low values 0.952 | S. cerevisiae deletion strains, locus YOR106W, strain vam3, hits give low values 0.942 | S. cerevisiae deletion strains, locus YOR136W, strain idh2, hits give low values 1.02 | S. cerevisiae deletion strains, locus YOR144C, strain elg1, hits give low values 1.01 | S. cerevisiae deletion strains, locus YOR184W, strain ser1, hits give low values 1.03 | S. cerevisiae deletion strains, locus YOR231W, strain MKK1, hits give low values 1.02 | S. cerevisiae deletion strains, locus YOR265W, strain rbl2, hits give low values 0.971 | S. cerevisiae deletion strains, locus YOR270C, strain vph1, hits give low values 0.931 | S. cerevisiae deletion strains, locus YOR290C, strain snf2, hits give low values 0.916 | S. cerevisiae deletion strains, locus YOR316C, strain cot1, hits give low values 1.01 | S. cerevisiae deletion strains, locus YPL051W, strain arl3, hits give low values 0.973 | S. cerevisiae deletion strains, locus YPL055C, strain LGE1, hits give low values 1.01 | S. cerevisiae deletion strains, locus YPL078C, strain atp4, hits give low values 0.968 | S. cerevisiae deletion strains, locus YPL106C, strain sse1, hits give low values 0.924 | S. cerevisiae deletion strains, locus YPL240C, strain hsp82, hits give low values 0.983 | S. cerevisiae deletion strains, locus YPL241C, strain CIN2, hits give low values 1 | S. cerevisiae deletion strains, locus YPL256C, strain CLN2, hits give low values 1.01 | S. cerevisiae deletion strains, locus YPR119W, strain clb2, hits give low values 1 | S. cerevisiae deletion strains, locus YPR141C, strain kar3, hits give low values 1 | S. cerevisiae deletion strains, locus YPR163C, strain tif3, hits give low values 1 | S. cerevisiae deletion strains, locus YPR167C, strain met16, hits give low values 1.01 | S. cerevisiae deletion strains, strain wtn01, hits give low values 0.993 | S. cerevisiae strains, strain wild type, hits give low values 1
